Reference: PubChem BioAssay (NCATS)
Where “and” joins values, the source holds several entries; their conditions need not be identical. Equal entries are not always repeated. Results filed as inconclusive are left out. A call without a number means that no potency is given here. Calls of active or inactive are those of the source. Unless noted, calls come from the whole dose curve; as a rule, active = well fitted curve in the direction sought with a large enough effect; inconclusive = small, poorly fitted or top-dose-only effect, or another doubt; inactive = no such curve, though single readings can be large; an effect the other way counts as inactive or inconclusive.

Legend:
[1] = Cell Viability - SK-N-SH (AID 435; calls by dose curve;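 note: potency is the fitted concentration of half-maximal effect; compound exposure lasted 40 h at 37 °C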); conditions: SK-N-SH neuroblastoma cell viability qHTS
Procedure, shortened: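 CellTiter-Glo ATP luminescence, 20 min RT read; cells pre-plated 5 hr, compound 40 hr at 37 °C, 1500 cells/well, complete medium. Normalized DMSO = 0, 100 uM tamoxifen = 100% inhibition; Hill-fit AC50.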

[2] = Cell Viability - N2a (AID 540); conditions: N2a mouse neuroblastoma cell viability; at 92.2 µM (top of the series); note: nearly all actives have a fitted effect of over 45% in size
Procedure, shortened: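 Mouse neuroblastoma N2a cells, 1500/well, exposed to compounds 40 h at 37 °C in complete medium. Viability measured as cellular ATP by CellTiter-Glo luminescence; AC50 from Hill fits of concentration-response.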

[3] = Cell Viability - SH-SY5Y (AID 544); conditions: SH-SY5Y neuroblastoma cell viability; viability change, negative = cytotoxic: at 92.2 µM (top of the series); note: nearly all actives have a fitted effect of over 55% in size
Procedure, shortened: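 SH-SY5Y human neuroblastoma cells (1500/well) incubated 5 h, then compound-treated 40 h at 37 °C in complete medium. Viability read as intracellular ATP by CellTiter-Glo luminescence after 20 min; AC50 from Hill-equation fits of qHTS concentration-response.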

[4] = Cellular Toxicity (caspase-3) HepG2 (AID 654); conditions: HepG2 caspase-3 activation, luminescence, 0% = DMSO only, 100% = tamoxifen; series mostly up to 92.2 µM;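 note: cells exposed to compound for 16 hours before reading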
Procedure, shortened: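 HepG2 cells (1500/well) were treated 16 h at 37 °C in complete medium, then caspase 3/7 activity was read by Caspase-Glo luminescence. Data were normalized to DMSO and 100 uM tamoxifen; AC50 came from Hill-equation fits of qHTS concentration-response.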

[5] = Cellular Toxicity (caspase-3) Hek293 (AID 664); conditions: HEK293 caspase-3 activation, DMSO = 0%, 100 µM tamoxifen = 100%; series mostly up to 92.2 µM;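 note: cells exposed to compound for 16 h at 37 °C before readout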
Procedure, shortened: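 HEK293 cells in complete medium treated 16 h at 37 °C, then Caspase-Glo 3/7 luminescence read after 20 min at room temperature. Normalized to DMSO and 100 uM tamoxifen; AC50 from Hill fit of concentration-response.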

[6] = Cellular Toxicity (caspase-3) NIH 3T3 (AID 666); conditions: NIH 3T3 caspase-3 activation, apoptosis/toxicity, 0% DMSO, 100% is 100 µM tamoxifen; series mostly up to 92.2 µM;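 note: caspase signal read after 16 h compound exposure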
Procedure, shortened: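 Mouse NIH 3T3 fibroblasts (1000/well) treated 16 h at 37 C; caspase-3/7 activity measured by Caspase-Glo 3/7 luminescence after 20 min. Normalized to DMSO and 100 uM tamoxifen; AC50 from Hill fits.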

[7] = Cell Viability - LYMP1-002 - Assay at 16 hr (AID 948); conditions: LYMP1-002 lymphoblastoid cell viability; series mostly up to 92.2 µM
Procedure, shortened: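 LYMP1-002 human lymphoblastoid cells, 2500/well; 5 hr 37 C; cpd 16 hr 37 C; CellTiter-Glo 30 min RT; luminescence (ATP). Concentration-response, Hill-fit AC50. Pos ctrl tetraoctylammonium bromide.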

[8] = MultiTox-Fluor Cytotoxicity Assay - LYMP1-002 - Live Cells (AID 955); conditions: LYMP1-002 lymphoblastoid live-cell protease fluorescence viability; series mostly up to 46.1 µM;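 note: cells exposed to compound for 16 hours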
Procedure, shortened: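 Human lymphoblastoid LYMP1-002 cells, 2500/well, treated 16 h at 37 C in complete medium. Live-cell protease activity via GF-AFC fluorescence (Ex/Em 405/510) after 60 min reagent incubation; AC50 from Hill fits.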

[9] = MultiTox-Fluor Cytotoxicity Assay - LYMP1-003 - Live Cells (AID 962); conditions: LYMP1-003 lymphoblastoid cells, MultiTox-Fluor live-cell protease fluorescence; series mostly up to 92.2 µM;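 note: cells exposed to compound for 16 hours at 37 °C; cytotoxic hits lower the live-cell protease signal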
Procedure, shortened: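 LYMP1-003 lymphoblastoid cells, 2500/well in complete medium, treated 16 h at 37 C; live-cell protease cleavage of GF-AFC read by fluorescence (Ex/Em 405/510) after 60 min reagent; AC50 from Hill fits of concentration-response.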

[10] = Cell Viability - LYMP1-003 - Assay at 24 hr (AID 963); conditions: LYMP1-003 lymphoblastoid cell viability; series mostly up to 92.2 µM
Procedure, shortened: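 Human lymphoblastoid LYMP1-003 cells, 2500/well, treated 24 h at 37 C in complete medium. Viability read as intracellular ATP by CellTiter-Glo luminescence after 30 min at room temperature; AC50 from Hill-equation fits of qHTS concentration-response.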

[11] = Cell Viability - LYMP2-015 (AID 971); conditions: LYMP2-015 lymphoblastoid cell viability; series mostly up to 92.2 µM; note: nearly all actives have a fitted effect of over 55% in size
Procedure, shortened: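 LYMP2-015 human lymphoblastoid cells (2500/well) in complete medium, compound-treated 24 h at 37 C; viability read as cellular ATP by CellTiter-Glo luminescence after 30 min at room temperature. AC50 from Hill-equation fits of qHTS concentration-response data.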

[12] = Cell Viability - LYMP2-025 (AID 976); conditions: LYMP2-025 lymphoblastoid cell viability; series mostly up to 92.2 µM
Procedure, shortened: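 Human lymphoblastoid LYMP2-025 cells, 2500/well, exposed 24 h at 37 C in complete medium in 1536-well qHTS. Viability as cellular ATP by CellTiter-Glo luminescence; AC50 from Hill fits of concentration-response data.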

[13] = Cell Viability - LYMP2-002 (AID 977); conditions: LYMP2-002 lymphoblastoid cell viability, qHTS; series mostly up to 92.2 µM;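 note: compound exposure lasted 24 h at 37 °C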
Procedure, shortened: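 Cytotoxicity is scored as concentration-dependent loss of cellular ATP in a human lymphoblastoid line after 24 hr compound treatment at 37 C. AC50 is obtained by modelling concentration-response data with the Hill equation.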

[14] = Cell Viability - LYMP2-006 (AID 978); conditions: LYMP2-006 lymphoblastoid cell viability, qHTS; series mostly up to 92.2 µM;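 note: cells exposed to compound for 24 hours; nearly all actives have a fitted effect of over 60% in size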
Procedure, shortened: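 qHTS, 1536-well; 2500 cells/well, 5 hr 37 C; cpd 24 hr 37 C; CellTiter-Glo 30 min RT; luminescence. Tetraoctylammonium bromide pos. ctrl. AC50 via Hill eqn.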

[15] = Cell Viability - LYMP2-008 (AID 980); conditions: LYMP2-008 lymphoblastoid cell viability, qHTS; series mostly up to 92.2 µM; note: nearly all actives have a fitted effect of over 60% in size
Procedure, shortened: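 LYMP2-008 lymphoblastoid cells (2500/well) plated 5 h, then treated 24 h at 37 C in complete medium. Viability read as intracellular ATP by CellTiter-Glo luminescence after 30 min at room temperature; AC50 from Hill fits.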

[16] = Cell Viability - LYMP1-002 - Assay at 24 hr (AID 993); conditions: LYMP1-002 lymphoblastoid cells viability; series mostly up to 92.2 µM
Procedure, shortened: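 Human lymphoblastoid LYMP1-002 cells (2500/well) treated 24 h at 37 °C; viability as intracellular ATP by CellTiter-Glo luminescence. Tetraoctylammonium bromide as positive control; AC50 from Hill-equation fits of qHTS concentration-response.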

[17] = Cell Viability - LYMP1-002 - Assay at 40 hr (AID 994); conditions: LYMP1-002 lymphoblastoid cell viability; series mostly up to 92.2 µM; note: nearly all actives have a fitted effect of over 60% in size
Procedure, shortened: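 LYMP1-002 human lymphoblastoid cells (2500/well, complete medium) were treated with compounds for 40 hr at 37 C. Intracellular ATP was measured by CellTiter-Glo luminescence, and AC50 values came from Hill-equation fits of concentration-response data; tetraoctylammonium bromide was the positive control.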

[18] = qHTS assay for small molecule antagonists of retinoid X receptor alpha signaling (AID 588546; active = well fitted inhibition curve with a large enough effect in the signal ratio, with a control signal flat, not every such curve was filed as active; the % refers to the signal ratio;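 note: cells stimulated with 9-cis-retinoic acid as agonist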); conditions: HEK293T RXRa-UAS-bla, beta-lactamase ratio, antagonist mode; measured here: W530 green channel, cytotoxicity proxy
Procedure, shortened: (§1)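 Beta-lactamase reporter inhibition, read as CCF4 fluorescence ratio (ex 405, em 460/530 nm) after 2 h at RT. HEK293T UAS-bla cells, 2500/well, were stimulated with 9-cis-RA at 500 or 100 nM final alongside test compound for 18 h at 37 C.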

[19] = target: Retinoic acid receptor RXR-alpha (Homo sapiens) (UniProt P19793); experiment: as above; conditions: HEK293T RXRa-UAS-bla, beta-lactamase ratio, antagonist mode
Procedure, shortened: as §1

[20] = qHTS assay for small molecule agonists of the antioxidant response element (ARE) signaling pathway measured by Nrf2-dependant transcriptional activity (AID 720636; active = well fitted curve in the direction sought with a large enough effect in the repeat runs; an effect the other way counts as inactive or inconclusive;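 note: HepG2 cells with an ARE-driven luciferase reporter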); conditions: ARE-luc HepG2, Nrf2 luciferase reporter, 16 h; series mostly up to 92.4 µM
Procedure, shortened: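 Nrf2-dependent transcription is measured in ARE-luc HepG2 cells: compound is applied for 16 hr at 37 C after a 6 hr attachment period, and luciferase activity is quantified by luminescence using ONE-Glo.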

Chain of Retinoic acid receptor RXR-alpha (Homo sapiens) (P19793 whole entry, looked up): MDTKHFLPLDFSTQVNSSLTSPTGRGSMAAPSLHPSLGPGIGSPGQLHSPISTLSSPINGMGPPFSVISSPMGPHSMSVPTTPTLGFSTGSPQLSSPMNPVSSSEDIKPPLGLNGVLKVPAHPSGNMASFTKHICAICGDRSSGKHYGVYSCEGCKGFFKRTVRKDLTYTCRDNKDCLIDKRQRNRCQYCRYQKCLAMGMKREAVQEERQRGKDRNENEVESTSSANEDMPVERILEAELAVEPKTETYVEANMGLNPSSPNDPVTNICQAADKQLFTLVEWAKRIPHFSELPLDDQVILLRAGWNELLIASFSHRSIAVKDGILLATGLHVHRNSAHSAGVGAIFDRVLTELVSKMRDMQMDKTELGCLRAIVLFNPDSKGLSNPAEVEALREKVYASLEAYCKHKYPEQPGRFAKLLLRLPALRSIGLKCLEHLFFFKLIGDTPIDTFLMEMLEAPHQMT

Structure (SMILES): Cc1ccc2ccccc2c1
- Potency [1]: > 92 µM (inactive)
- activity change, negative = cytotoxicity [2]: -3.22% (inactive)
- Potency [3]: inactive
- outcome [4]: inactive
- outcome [5]: inactive
- outcome [6]: inactive
- Potency [7]: inactive
- outcome [8]: inactive
- Potency [9]: inactive
- Potency [10]: inactive
- Potency [11]: inactive
- Potency [12]: inactive
- Potency [13]: inactive
- Potency [14]: inactive
- Potency [15]: inactive
- Potency [16]: inactive
- Potency [17]: inactive
- max response [18]: -12.4%
- max response [19]: -9.3% (inactive)
- outcome [20]: inactive

Structure (SMILES): C=C(C)C#N
- Potency [1]: > 92 µM (inactive)
- activity change, negative = cytotoxicity [2]: 1.28% (inactive)
- Potency [3]: inactive
- outcome [4]: inactive
- outcome [5]: inactive
- outcome [6]: inactive
- Potency [7]: inactive
- outcome [8]: inactive
- Potency [9]: inactive
- Potency [10]: inactive
- Potency [11]: inactive
- Potency [12]: inactive
- Potency [13]: inactive
- Potency [14]: inactive
- Potency [15]: inactive
- Potency [16]: inactive
- Potency [17]: inactive
- max response [18]: 2.43% and -11.4%
- max response [19]: -5.47% (inactive) and -20.9% (inactive)
- outcome [20]: inactive

Structure (SMILES): c1ccc(OP(Oc2ccccc2)Oc2ccccc2)cc1
- Potency [1]: > 92 µM (inactive)
- activity change, negative = cytotoxicity [2]: 6.82% (inactive)
- Potency [3]: inactive
- outcome [4]: inactive
- outcome [5]: inactive
- outcome [6]: inactive
- Potency [7]: inactive
- outcome [8]: inactive
- Potency [9]: inactive
- Potency [10]: inactive
- Potency [11]: inactive
- Potency [12]: inactive
- Potency [13]: inactive
- Potency [14]: inactive
- Potency [15]: inactive
- Potency [16]: inactive
- Potency [17]: inactive
- max response [18]: -3.76% and -10.6%
- max response [19]: 4.67% (inactive) and -4.17% (inactive)
- outcome [20]: inactive

Structure (SMILES): C=CC(C)=O
- Potency [1]: > 92 µM (inactive)
- activity change, negative = cytotoxicity [2]: 3.67% (inactive)
- Potency [3]: inactive
- outcome [4]: inactive
- outcome [5]: inactive
- outcome [6]: inactive
- Potency [7]: inactive
- outcome [8]: inactive
- Potency [9]: inactive
- Potency [10]: inactive
- Potency [11]: inactive
- Potency [12]: inactive
- Potency [13]: inactive
- Potency [14]: inactive
- Potency [15]: inactive
- Potency [16]: inactive
- Potency [17]: inactive
- max response [18]: -5.91%
- max response [19]: 8.07% (inactive)
- outcome [20]: inactive

Structure (SMILES): CCCCOCCOP(=O)(OCCOCCCC)OCCOCCCC
- Potency [1]: > 92 µM (inactive)
- activity change, negative = cytotoxicity [2]: -1.66% (inactive)
- Potency [3]: inactive
- outcome [4]: inactive
- outcome [5]: inactive
- outcome [6]: inactive
- Potency [7]: inactive
- outcome [8]: inactive
- Potency [9]: inactive
- Potency [10]: inactive
- Potency [11]: inactive
- Potency [12]: inactive
- Potency [13]: inactive
- Potency [14]: inactive
- Potency [15]: inactive
- Potency [16]: inactive
- Potency [17]: inactive
- max response [18]: 2.76% and -5.2%
- max response [19]: -9.74% (inactive) and -1.56% (inactive)
- outcome [20]: inactive

Structure (SMILES): O=[N+]([O-])c1cccc2ccccc12
- Potency [1]: > 92 µM (inactive)
- activity change, negative = cytotoxicity [2]: 2.46% (inactive)
- Potency [3]: inactive
- outcome [4]: inactive
- outcome [5]: inactive
- outcome [6]: inactive
- Potency [7]: inactive
- outcome [8]: inactive
- Potency [9]: inactive
- Potency [10]: inactive
- Potency [11]: inactive
- Potency [12]: inactive
- Potency [13]: inactive
- Potency [14]: inactive
- Potency [15]: inactive
- Potency [16]: inactive
- Potency [17]: inactive
- max response [18]: -1.12% and -4.23%
- max response [19]: 5.1% (inactive) and -1.16% (inactive)
- outcome [20]: inactive
